Measurements published in article PMC7862700, “An all-to-all approach to the identification of sequence-specific readers for epigenetic DNA modifications on cytosine”.

What was measured:
Assay in all cases: DAPPL (digital affinity profiling via proximity ligation, sequencing); 10 mM Tris-HCl pH 7.5, 50 mM NaCl, 1 mM DTT, 4% glycerol, room temperature, 30 min; GST-TFs on glutathione beads, 16-mer random dsDNA library, 0.1% formaldehyde crosslink after washing; high values mean tight binding
[1] = target: T1, FLI1 (Homo sapiens, UniProt Q01543 1-452); conditions: protein: recombinant; tags: N-terminal GST; dsDNA, one strand shown
T1 sequence: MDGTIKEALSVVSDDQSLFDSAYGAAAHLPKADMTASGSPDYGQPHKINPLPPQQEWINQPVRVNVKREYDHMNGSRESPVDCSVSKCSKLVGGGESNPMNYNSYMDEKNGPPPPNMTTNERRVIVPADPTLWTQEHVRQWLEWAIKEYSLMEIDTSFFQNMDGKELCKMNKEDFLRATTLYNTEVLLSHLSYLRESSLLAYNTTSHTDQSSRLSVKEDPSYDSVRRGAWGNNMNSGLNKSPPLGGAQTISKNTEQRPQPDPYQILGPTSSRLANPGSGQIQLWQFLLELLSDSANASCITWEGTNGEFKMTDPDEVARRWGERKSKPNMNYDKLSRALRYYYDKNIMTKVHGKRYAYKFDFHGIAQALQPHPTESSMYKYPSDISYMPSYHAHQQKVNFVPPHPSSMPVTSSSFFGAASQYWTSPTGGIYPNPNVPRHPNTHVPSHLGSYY
Procedure, shortened: (§1)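 Yeast served to express human transcription factors as GST fusions, which were then captured on glutathione beads and labelled with DNA barcodes. Pooled with a tag-only sample, they were incubated with 200 nmole of a 16-mer random double-stranded DNA library for 30 min at room temperature in Tris/NaCl/DTT/glycerol buffer, washed, crosslinked with 0.1% formaldehyde, ligated by proximity, amplified by PCR and sequenced. Dividing each hexamer's read frequency for a factor by its frequency for the tag-only sample gives the binding signal.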

[2] = target: T2, ELK1 (Homo sapiens, UniProt P19419 1-428); conditions: protein: recombinant; tags: N-terminal GST; dsDNA, one strand shown
T2 sequence: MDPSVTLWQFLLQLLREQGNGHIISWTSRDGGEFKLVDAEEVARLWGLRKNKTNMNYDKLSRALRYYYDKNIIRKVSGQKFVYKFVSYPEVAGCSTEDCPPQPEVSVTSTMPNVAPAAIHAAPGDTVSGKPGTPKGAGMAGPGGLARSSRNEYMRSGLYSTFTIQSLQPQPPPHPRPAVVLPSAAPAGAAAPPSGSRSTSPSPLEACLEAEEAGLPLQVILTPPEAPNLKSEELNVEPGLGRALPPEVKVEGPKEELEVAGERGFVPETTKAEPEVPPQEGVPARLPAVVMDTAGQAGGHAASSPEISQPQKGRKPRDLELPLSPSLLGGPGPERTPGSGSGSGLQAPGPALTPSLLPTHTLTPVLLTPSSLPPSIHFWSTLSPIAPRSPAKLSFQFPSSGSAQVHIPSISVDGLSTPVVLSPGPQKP
Procedure, shortened: as §1

[3] = target: T3, GABPA (Homo sapiens, UniProt Q06546 1-454); conditions: protein: recombinant; tags: N-terminal GST; dsDNA, one strand shown
T3 sequence: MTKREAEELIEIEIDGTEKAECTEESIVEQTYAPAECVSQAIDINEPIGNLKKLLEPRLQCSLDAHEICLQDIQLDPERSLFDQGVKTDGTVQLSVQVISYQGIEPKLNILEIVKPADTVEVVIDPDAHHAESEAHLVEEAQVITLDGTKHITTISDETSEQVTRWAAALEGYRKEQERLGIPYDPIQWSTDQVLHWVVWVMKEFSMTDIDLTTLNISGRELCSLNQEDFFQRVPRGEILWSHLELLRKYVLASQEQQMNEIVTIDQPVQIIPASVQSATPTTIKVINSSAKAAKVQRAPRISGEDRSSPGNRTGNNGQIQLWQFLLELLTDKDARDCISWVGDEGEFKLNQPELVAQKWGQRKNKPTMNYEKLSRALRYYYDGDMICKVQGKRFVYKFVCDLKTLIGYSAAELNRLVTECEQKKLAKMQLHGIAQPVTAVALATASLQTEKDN
Procedure, shortened: as §1

[4] = target: T4, ERG (Homo sapiens, UniProt P11308 1-479); conditions: protein: recombinant; tags: N-terminal GST; dsDNA, one strand shown
T4 sequence: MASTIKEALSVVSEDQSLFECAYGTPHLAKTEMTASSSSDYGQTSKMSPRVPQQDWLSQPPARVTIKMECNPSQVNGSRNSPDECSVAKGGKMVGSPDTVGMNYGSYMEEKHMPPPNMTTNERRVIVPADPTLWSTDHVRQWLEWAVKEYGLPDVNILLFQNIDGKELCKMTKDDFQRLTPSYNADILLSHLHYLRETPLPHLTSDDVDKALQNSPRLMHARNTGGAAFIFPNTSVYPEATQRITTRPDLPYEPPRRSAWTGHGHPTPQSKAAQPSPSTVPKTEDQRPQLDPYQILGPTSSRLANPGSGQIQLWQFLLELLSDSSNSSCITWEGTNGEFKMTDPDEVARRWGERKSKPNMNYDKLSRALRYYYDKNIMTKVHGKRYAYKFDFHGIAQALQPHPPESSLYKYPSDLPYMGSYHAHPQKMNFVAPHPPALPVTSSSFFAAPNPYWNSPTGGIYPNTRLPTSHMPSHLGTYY
Procedure, shortened: as §1

[5] = target: ELF1 (Homo sapiens, UniProt P32519 1-619); conditions: protein: recombinant; tags: N-terminal GST; dsDNA, one strand shown
Chain of ELF1 (P32519 whole entry): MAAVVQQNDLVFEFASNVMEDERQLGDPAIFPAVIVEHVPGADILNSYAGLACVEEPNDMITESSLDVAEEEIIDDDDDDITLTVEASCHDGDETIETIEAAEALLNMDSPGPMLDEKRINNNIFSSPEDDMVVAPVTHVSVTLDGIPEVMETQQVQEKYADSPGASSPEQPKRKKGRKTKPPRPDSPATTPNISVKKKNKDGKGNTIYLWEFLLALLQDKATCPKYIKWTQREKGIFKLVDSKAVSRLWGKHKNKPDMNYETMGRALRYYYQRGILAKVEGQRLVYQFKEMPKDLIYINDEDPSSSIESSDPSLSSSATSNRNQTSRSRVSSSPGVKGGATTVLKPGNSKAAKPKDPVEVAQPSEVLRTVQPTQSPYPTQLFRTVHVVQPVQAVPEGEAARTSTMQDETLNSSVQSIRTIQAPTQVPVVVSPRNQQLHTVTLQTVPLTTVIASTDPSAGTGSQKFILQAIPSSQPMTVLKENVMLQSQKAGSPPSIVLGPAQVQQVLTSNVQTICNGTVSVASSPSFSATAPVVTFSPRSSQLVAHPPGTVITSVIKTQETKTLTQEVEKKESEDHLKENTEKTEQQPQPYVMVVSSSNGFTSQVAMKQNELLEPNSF
Procedure, shortened: as §1

[6] = target: T5, EHF (Homo sapiens, UniProt Q9NZC4 1-300); conditions: protein: recombinant; tags: N-terminal GST; dsDNA, one strand shown
T5 sequence: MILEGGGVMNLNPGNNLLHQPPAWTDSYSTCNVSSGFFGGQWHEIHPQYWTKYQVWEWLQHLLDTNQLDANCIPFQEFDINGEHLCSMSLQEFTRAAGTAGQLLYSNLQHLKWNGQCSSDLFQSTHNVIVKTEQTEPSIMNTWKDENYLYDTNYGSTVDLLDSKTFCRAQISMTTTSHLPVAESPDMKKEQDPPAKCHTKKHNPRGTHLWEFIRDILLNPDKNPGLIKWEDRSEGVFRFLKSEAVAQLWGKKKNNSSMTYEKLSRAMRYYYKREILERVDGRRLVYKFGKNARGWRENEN
Procedure, shortened: as §1

[7] = target: SPI1 (Homo sapiens, UniProt P17947 1-270); conditions: protein: recombinant; tags: N-terminal GST; dsDNA, one strand shown
Procedure, shortened: as §1

[8] = target: SPIB (Homo sapiens, UniProt Q01892 1-262); conditions: protein: recombinant; tags: N-terminal GST; dsDNA, one strand shown
Chain of SPIB (Q01892 whole entry): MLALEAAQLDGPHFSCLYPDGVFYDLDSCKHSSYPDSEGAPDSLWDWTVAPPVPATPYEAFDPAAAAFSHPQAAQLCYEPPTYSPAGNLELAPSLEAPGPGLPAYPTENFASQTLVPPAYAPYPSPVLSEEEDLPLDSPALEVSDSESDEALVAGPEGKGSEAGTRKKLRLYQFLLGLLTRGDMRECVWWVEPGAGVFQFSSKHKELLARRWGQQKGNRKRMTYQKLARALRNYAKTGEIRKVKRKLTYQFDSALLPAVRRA
Procedure, shortened: as §1

[9] = target: T6, ELK3 (Homo sapiens, UniProt P41970 1-407); conditions: protein: recombinant; tags: N-terminal GST; dsDNA, one strand shown
T6 sequence: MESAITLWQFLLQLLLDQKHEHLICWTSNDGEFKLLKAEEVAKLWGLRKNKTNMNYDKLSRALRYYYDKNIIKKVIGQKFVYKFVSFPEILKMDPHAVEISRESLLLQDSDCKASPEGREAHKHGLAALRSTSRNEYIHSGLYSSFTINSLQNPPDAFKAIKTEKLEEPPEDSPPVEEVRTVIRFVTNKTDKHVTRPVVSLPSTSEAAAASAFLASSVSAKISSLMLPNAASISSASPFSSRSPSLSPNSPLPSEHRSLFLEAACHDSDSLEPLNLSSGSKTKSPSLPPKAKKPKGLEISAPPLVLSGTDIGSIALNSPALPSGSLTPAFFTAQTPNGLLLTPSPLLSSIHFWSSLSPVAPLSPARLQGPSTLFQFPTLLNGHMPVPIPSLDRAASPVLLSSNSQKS
Procedure, shortened: as §1

[10] = target: T7, FEV (Homo sapiens, UniProt Q99581 1-238); conditions: protein: recombinant; tags: N-terminal GST; dsDNA, one strand shown
T7 sequence: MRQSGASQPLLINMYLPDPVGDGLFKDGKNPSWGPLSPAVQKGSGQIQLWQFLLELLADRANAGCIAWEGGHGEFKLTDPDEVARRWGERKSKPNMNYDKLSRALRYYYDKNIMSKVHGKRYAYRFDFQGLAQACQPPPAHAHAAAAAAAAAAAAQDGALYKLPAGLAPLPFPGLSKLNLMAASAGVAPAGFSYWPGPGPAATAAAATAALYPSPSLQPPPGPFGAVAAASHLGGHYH
Procedure, shortened: as §1

[11] = target: ETV5 (Homo sapiens, UniProt P41161 1-510); conditions: protein: recombinant; tags: N-terminal GST; dsDNA, one strand shown
Chain of ETV5 (P41161 whole entry): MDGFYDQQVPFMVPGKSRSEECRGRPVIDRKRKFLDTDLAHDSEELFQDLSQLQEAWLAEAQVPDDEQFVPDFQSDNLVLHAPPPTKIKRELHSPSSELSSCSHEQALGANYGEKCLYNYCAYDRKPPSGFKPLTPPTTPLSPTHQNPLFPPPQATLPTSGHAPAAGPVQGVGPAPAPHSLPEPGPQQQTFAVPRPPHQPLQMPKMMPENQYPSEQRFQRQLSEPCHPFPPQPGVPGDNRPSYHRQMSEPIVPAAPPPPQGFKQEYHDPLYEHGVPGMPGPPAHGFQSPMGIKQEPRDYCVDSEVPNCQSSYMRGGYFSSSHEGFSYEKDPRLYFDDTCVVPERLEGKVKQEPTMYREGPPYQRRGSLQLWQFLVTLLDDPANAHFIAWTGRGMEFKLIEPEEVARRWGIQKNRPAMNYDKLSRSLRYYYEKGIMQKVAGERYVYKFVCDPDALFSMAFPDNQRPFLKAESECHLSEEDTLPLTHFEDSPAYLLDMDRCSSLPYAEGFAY
Procedure, shortened: as §1

[12] = target: HSF1 (Homo sapiens, UniProt Q00613 1-529); conditions: protein: recombinant; tags: N-terminal GST; chain copies: 3; dsDNA, one strand shown
Chain of HSF1 (Q00613 whole entry): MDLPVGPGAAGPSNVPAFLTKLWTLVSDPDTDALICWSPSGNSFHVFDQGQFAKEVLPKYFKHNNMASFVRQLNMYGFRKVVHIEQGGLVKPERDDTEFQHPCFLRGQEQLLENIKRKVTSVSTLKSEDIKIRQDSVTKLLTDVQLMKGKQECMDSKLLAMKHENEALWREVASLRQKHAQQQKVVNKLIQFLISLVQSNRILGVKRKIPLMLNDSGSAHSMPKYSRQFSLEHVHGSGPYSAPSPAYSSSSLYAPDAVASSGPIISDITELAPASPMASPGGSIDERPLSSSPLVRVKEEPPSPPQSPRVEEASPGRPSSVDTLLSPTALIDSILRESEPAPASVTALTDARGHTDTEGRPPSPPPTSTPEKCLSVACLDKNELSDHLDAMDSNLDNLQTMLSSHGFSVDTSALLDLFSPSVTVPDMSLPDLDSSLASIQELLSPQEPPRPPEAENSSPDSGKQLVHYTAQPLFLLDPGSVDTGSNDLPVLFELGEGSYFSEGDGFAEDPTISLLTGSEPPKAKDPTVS
Procedure, shortened: as §1

[13] = target: T8, SPIC (Homo sapiens, UniProt Q8N5J4 1-248); conditions: protein: recombinant; tags: N-terminal GST; dsDNA, one strand shown
T8 sequence: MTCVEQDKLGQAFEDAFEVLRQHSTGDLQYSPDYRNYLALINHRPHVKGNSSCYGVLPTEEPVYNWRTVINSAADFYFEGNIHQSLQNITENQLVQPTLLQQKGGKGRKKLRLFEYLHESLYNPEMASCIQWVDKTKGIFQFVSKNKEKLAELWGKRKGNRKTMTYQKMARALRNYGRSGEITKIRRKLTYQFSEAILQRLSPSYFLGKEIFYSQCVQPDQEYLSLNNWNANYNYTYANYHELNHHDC
Procedure, shortened: as §1

[14] = target: ELF4 (Homo sapiens, UniProt Q99607 1-663); conditions: protein: recombinant; tags: N-terminal GST; dsDNA, one strand shown
Chain of ELF4 (Q99607 whole entry): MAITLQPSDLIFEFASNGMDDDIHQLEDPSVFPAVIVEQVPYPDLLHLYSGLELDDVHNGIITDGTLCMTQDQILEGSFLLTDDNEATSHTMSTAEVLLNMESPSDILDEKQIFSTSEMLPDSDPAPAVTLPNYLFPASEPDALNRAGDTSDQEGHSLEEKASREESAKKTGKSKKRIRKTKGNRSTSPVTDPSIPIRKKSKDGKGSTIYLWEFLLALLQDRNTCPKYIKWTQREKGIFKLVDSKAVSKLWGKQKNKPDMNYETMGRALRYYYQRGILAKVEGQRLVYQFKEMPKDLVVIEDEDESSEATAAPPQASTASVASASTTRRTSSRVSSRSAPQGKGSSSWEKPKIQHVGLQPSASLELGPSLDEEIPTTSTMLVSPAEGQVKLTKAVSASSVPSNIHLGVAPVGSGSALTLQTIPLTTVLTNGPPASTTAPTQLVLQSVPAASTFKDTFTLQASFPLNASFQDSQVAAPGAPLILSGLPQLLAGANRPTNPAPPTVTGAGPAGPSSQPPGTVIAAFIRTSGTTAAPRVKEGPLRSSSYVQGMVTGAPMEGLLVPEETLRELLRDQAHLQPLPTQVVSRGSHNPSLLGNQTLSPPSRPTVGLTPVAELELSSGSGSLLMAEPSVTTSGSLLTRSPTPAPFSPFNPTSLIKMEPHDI
Procedure, shortened: as §1

[15] = target: T9, ELK4 (Homo sapiens, UniProt P28324-2 1-405); conditions: protein: recombinant; tags: N-terminal GST; dsDNA, one strand shown
T9 sequence: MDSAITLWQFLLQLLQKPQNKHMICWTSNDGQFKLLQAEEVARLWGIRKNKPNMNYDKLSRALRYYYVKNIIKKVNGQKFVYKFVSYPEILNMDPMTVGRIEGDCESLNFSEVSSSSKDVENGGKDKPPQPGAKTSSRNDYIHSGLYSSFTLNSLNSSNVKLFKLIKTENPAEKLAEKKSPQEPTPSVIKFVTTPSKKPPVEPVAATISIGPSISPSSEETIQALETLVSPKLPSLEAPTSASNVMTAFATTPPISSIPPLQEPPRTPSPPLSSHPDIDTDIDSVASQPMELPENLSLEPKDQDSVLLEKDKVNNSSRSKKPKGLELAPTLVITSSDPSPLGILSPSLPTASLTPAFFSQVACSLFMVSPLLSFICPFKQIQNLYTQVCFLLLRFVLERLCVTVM
Procedure, shortened: as §1

[16] = target: T10, ETV2 (Homo sapiens, UniProt O00321 1-342); conditions: protein: recombinant; tags: N-terminal GST; dsDNA, one strand shown
T10 sequence: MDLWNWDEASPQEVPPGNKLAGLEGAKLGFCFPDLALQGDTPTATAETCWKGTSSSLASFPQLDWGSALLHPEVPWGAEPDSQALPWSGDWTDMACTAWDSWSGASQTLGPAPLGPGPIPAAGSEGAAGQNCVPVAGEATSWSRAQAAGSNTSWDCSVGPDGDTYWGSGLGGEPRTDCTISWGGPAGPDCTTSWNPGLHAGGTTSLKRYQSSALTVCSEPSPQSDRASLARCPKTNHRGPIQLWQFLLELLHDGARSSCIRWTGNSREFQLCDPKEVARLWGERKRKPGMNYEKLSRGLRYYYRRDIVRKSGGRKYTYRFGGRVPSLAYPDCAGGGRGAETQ
Procedure, shortened: as §1

[17] = target: T11, ELF3 (Homo sapiens, UniProt P78545 1-371); conditions: protein: recombinant; tags: N-terminal GST; dsDNA, one strand shown
T11 sequence: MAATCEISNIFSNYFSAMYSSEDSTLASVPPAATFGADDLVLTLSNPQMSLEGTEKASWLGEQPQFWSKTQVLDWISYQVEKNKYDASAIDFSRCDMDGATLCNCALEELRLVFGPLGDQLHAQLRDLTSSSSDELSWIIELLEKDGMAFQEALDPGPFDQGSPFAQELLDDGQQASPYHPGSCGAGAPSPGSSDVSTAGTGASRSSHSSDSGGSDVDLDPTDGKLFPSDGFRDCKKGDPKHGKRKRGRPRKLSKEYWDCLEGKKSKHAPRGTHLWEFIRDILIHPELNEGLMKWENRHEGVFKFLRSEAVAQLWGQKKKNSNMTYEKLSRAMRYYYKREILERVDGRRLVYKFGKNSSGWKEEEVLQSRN
Procedure, shortened: as §1

[18] = target: CRX (Homo sapiens, UniProt O43186 1-299); conditions: protein: recombinant; tags: N-terminal GST; dsDNA, one strand shown
Chain of CRX (O43186 whole entry): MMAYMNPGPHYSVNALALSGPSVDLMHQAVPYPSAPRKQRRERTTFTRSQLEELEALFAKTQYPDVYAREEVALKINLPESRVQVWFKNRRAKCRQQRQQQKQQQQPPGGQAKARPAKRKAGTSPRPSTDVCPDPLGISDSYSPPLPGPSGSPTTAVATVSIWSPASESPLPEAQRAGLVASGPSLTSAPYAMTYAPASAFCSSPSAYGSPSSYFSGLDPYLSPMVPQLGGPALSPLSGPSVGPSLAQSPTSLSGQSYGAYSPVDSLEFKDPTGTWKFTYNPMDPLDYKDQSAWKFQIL
Procedure, shortened: as §1

[19] = target: ETV1 (Homo sapiens, UniProt P50549 1-477); conditions: protein: recombinant; tags: N-terminal GST; dsDNA, one strand shown
Chain of ETV1 (P50549 whole entry): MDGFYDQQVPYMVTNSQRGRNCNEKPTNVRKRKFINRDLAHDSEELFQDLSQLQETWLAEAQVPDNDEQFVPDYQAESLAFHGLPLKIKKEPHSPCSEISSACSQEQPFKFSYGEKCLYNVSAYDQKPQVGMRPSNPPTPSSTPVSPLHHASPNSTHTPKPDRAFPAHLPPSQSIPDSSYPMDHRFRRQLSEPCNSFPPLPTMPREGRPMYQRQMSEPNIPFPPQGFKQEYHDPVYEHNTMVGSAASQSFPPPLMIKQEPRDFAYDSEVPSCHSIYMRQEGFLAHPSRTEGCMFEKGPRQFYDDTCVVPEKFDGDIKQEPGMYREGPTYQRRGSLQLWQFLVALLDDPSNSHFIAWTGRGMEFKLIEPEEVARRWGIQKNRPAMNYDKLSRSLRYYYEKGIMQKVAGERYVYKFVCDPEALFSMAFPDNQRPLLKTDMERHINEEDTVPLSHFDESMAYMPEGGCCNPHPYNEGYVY
Procedure, shortened: as §1

What does the source list for TGTAAT?
binding signal [1]: 1.27 fold enrichment (6-mer frequency, TF over GST control); binding signal [2]: 1.2 fold enrichment (6-mer frequency, TF over GST control); binding signal [3]: 1.2 fold enrichment (6-mer frequency, TF over GST control); binding signal [4]: 1.2 fold enrichment (6-mer frequency, TF over GST control); binding signal [5]: 1.18 fold enrichment (6-mer frequency, TF over GST control); binding signal [6]: 1.15 fold enrichment (6-mer frequency, TF over GST control); binding signal [7]: 1.15 fold enrichment (6-mer frequency, TF over GST control); binding signal [8]: 1.25 fold enrichment (6-mer frequency, TF over GST control); binding signal [9]: 1.26 fold enrichment (6-mer frequency, TF over GST control); binding signal [10]: 1.12 fold enrichment (6-mer frequency, TF over GST control); binding signal [11]: 1.17 fold enrichment (6-mer frequency, TF over GST control); binding signal [12]: 1.39 fold enrichment (6-mer frequency, TF over GST control); binding signal [13]: 1.27 fold enrichment (6-mer frequency, TF over GST control); binding signal [14]: 1.23 fold enrichment (6-mer frequency, TF over GST control); binding signal [15]: 1.21 fold enrichment (6-mer frequency, TF over GST control); binding signal [16]: 1.26 fold enrichment (6-mer frequency, TF over GST control); binding signal [17]: 1.26 fold enrichment (6-mer frequency, TF over GST control); binding signal [18]: 1.79 fold enrichment (6-mer frequency, TF over GST control); binding signal [19]: 1.17 fold enrichment (6-mer frequency, TF over GST control)
